High-throughput results as filed in PubChem.
This is a sample that favours compounds with a hit; in the whole collection about 19% have one here.
DT40 TDP1 CPT: growth inhibition of DT40 Tdp1-/-;hTDP1 cells with camptothecin (screen for TDP1 inhibitors) | chicken DT40 Tdp1-/-;hTDP1 cells + 20 nM CPT, ATP luminescence, 48 h | Potency, µM (highest dose often 46.2 µM), for inactives: top-dose activity change, negative = growth inhibition, most hits filed as inhibitors | actives 12% (n = 420,000); further: nearly all actives have a fitted effect of over 55% in size
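Chicken DT40 Tdp1-/- cells complemented with human TDP1, 400 cells/well, exposed to compounds plus 20 nM camptothecin for at least 48 h at 37 C; viability read as ATP content by CellTiter-Glo luminescence.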
TDP1 cell noCPT: qHTS for Inhibitors of human tyrosyl-DNA phosphodiesterase 1 (TDP1): qHTS in cells in absence of CPT; AID 686978, 2013; actives 15% (n = 420,000); DT40 Tdp1-/- hTDP1 cells, no CPT, ATP luminescence, 48 h; Potency, µM (highest dose often 46.2 µM), for inactives: top-dose activity change, negative = growth inhibition, most hits filed as inhibitors; further: nearly all actives have a fitted effect of over 55% in size
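Chicken DT40 Tdp1-/- cells stably complemented with human TDP1 were seeded at 400 cells/well with DMSO in place of 20 nM camptothecin. After compound pinning, cells grew at least 48 hr at 37 °C; viability read by CellTiter-Glo luminescence.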
VP16 counter: counter-screen for ROR gamma inhibitors: Gal4-VP16 reporter; Drosophila S2 Gal4-VP16 UAS-luciferase, luminescence, 20 h; Potency, µM (top dose mostly 53.6 µM), without a hit: at the top dose activity, negative = inhibition, most hits filed as inhibitors; actives 3.5% (n = 310,000);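 further: Gal4-VP16 expression switched on by copper sulfate through the metallothionein promoter; nearly all actives have a fitted effect of over 50% in size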
RORgamma inh: ROR gamma (mouse) transcription inhibition | P51450 | Drosophila S2 Gal4-RORgamma UAS-luciferase reporter, 20 h | Potency, µM (series often up to 53.6 µM), for the others: at the top dose activity change, negative = inhibition, usual class: inhibitors | actives 5.4% (n = 310,000); further: nearly all actives have a fitted effect of over 60% in size
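Luciferase reporter read in Schneider cells carrying Gal4-RORγ (mouse) and UAS-Photinus luciferase; cells given compound 1 h before 700 uM copper sulfate induction, then incubated 20 h at ambient temperature.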
TDP1 inh: inhibitors of human tyrosyl-DNA phosphodiesterase TDP1; Q9NUW8; recombinant TDP1, AlphaScreen DNA substrate cleavage; Potency, µM (series often up to 130 µM), without a hit: at the highest dose activity change, negative = inhibition, most hits filed as inhibitors; actives 0.28% (n = 350,000); AID 485290; further: nearly all actives have a fitted effect of over 40% in size
Target sequence (Q9NUW8 whole entry, looked up): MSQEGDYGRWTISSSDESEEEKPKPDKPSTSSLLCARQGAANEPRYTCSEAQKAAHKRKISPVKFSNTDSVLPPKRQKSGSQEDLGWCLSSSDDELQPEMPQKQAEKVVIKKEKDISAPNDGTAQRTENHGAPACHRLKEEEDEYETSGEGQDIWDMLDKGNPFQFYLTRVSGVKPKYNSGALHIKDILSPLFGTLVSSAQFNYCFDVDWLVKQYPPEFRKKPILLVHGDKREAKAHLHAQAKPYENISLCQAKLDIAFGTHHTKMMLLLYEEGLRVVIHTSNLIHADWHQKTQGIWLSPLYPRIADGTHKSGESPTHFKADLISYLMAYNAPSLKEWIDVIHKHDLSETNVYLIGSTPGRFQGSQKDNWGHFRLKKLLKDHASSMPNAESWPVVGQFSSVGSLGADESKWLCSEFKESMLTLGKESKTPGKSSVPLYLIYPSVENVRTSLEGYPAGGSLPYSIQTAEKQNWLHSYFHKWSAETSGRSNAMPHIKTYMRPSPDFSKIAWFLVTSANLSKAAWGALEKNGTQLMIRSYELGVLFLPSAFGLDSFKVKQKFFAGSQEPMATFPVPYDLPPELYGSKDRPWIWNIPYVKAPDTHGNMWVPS
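Recombinant E. coli-expressed Tdp1 (1 nM) preincubated with compound 15 min at RT, then 5'-biotin/3'-phosphotyrosine-FITC DNA substrate (15 nM) added for 5 min. AlphaScreen beads (10 ug/ml) added, 10 min RT; tyrosine-FITC cleavage read as signal loss.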
* = called active by the depositor; ? = inconclusive; . = not tested or not shown; [ ] = another dose, or the depositor's remark. The call rests on the fitted dose curve; in most records, active means well fitted curve in the direction sought with a large enough effect; inconclusive means small, poorly fitted or top-dose-only effect, or another doubt; inactive means no such curve, though single readings can be large; an effect the other way counts as inactive or inconclusive. On the % scale 0 is the no-effect control and ±100 the full control effect; potency means the concentration at half of the fitted maximal effect.

SMILES	DT40 TDP1 CPT	TDP1 cell noCPT	VP16 counter	RORgamma inh	TDP1 inh
Cc1ccc(Nc2nc3nonc3[nH]c2=O)cc1Cl	16.4µM*	25.9µM*	?	?	4.6%
CC(C)(C)c1ccccc1NC(=O)CN1C(=O)NC2(CCCCCC2)C1=O	-4.4%	0.8%	.	.	1.2%
CC(=O)Nc1cccc(NC(=O)C2CCCN2C(=O)Nc2ccc(C)cc2)c1 (stereo not drawn)	-4.1%	6.2%	-2.2%	6.2%	6.3%
COCCNCC1C(Oc2ccc(Cl)cc2)C(=O)N1c1ccccc1C (stereo not drawn)	?	?	6.6%	18.0%	1.2%
CCCOc1ccc(-c2c(C(=O)N/N=C/c3ccncc3)nnn2-c2nonc2N)cc1	1.6%	22.0%	-11.5%	-5.8%	2.8%
S=c1[nH]nc(COc2ccc(Cl)cc2)n1Cc1ccco1	3.7%	20.6µM*	?	3.16µM*	-2.5%
O=C(Nc1ccc2snnc2c1)Nc1cccc2ccccc12	23.1µM*	?	?	-43.1%	0.0%
CCN(C(=O)c1cnc(NC(C)C)cc1C(F)(F)F)c1ccc(Cl)cc1Cl	8.2µM*	16.4µM*	11.1%	-0.8%	2.6%
CCOc1cccc(CNn2cnnc2)c1OCc1ccccc1Cl	-18.4%	-28.6%	-3.4%	-10.2%	3.1%
C=CC1=C(C(=O)O)N2C(=O)C(NC(=O)Cc3ccccc3)C2SC1 (stereo not drawn)	8.4%	-0.6%	28.7%	5.6%	.
CSCCC(NC(=O)c1ccco1)C(=O)NC1CCC(C)CC1 (stereo not drawn)	1.5%	-8.4%	.	.	-0.1%
Cc1ccc2nc(NCc3ccccc3)c(C#N)cc2c1	1.6%	0.0%	-5.5%	-8.5%	.
CC(=O)NC1CCN(C(=O)N2CCCC2)CC1	5.2%	-20.4%	-3.2%	20.5%	2.0%
Cc1nonc1C(=O)N/N=C/c1ccc(O)cc1O	3.26µM*	3.66µM*	-3.1%	-30.8%	5.6%
O=C(NC(NC(=S)N1CCOCC1)C(Cl)(Cl)Cl)c1ccc(Cl)cc1 (stereo not drawn)	3.66µM*	4.11µM*	-1.3%	?	-1.8%
COc1cc(NC(=O)c2cc3cccc(OC)c3o2)cc(C(=O)Nc2cccc(C(F)(F)F)c2)c1	6.51µM*	5.17µM*	-4.9%	25.9%	4.7%
COc1ccc(-c2cc(-c3nnc(COC(=O)c4ccc(O)cc4)o3)c3ccccc3n2)cc1OC	?	10.3µM*	-8.8%	26.0%	-0.6%
COc1ccc(NC(=O)c2cccnc2)cc1OCC(C)C	27.3%	-14.4%	-8.8%	?	.
OCC1OC(n2cnc3c(Cl)nc(Cl)nc32)C(O)C1O (stereo not drawn)	?	?	-4.4%	12.6µM*	4.5%
O=C1CC(c2ccccc2)n2nc(NC(=O)c3cccnc3)nc2N1 (stereo not drawn)	.	.	-2.5%	-8.4%	6.2%
CC(C)(C)C(=O)/C(=C\c1ccc([N+](=O)[O-])cc1)n1cncn1	.	.	4.47µM*	2.24µM*	4.2%[56.1 µM]
COc1ccc(-c2cn[nH]c2N)cc1OC	-28.3%	-3.0%	-6.2%	13.5%	9.8%
NC(=O)NCc1ccccc1F	-3.3%	11.7%	6.9%	-1.9%	.
CCCCOc1ccc(CC(N)=O)cc1	-2.1%	-13.9%	.	.	.
Cc1ccc(-n2c(=O)c3oc4ccccc4c3n(CC(=O)Nc3ccccc3)c2=O)cc1C	-16.0%	-4.0%	.	.	0.0%
SMILES	DT40 TDP1 CPT	TDP1 cell noCPT	VP16 counter	RORgamma inh	TDP1 inh
CCCCNC(=S)N/N=C/c1cccc(OCC)c1O	1.16µM*	2.06µM*	12.6µM*	4.47µM*	5.0%
CCN(C(=O)COc1ccccc1)C1CCCCC1	20.6µM*	?	-9.9%	1.8%	0.0%
O=C1O/C(=C\C(=O)N2CCOCC2)c2ccccc21	-14.5%	?	-25.8%	0.1%	5.1%
O=C(OCc1nnc(-c2ccccc2)o1)c1ccc(S(=O)(=O)NCc2ccco2)cc1	?	23.1µM*	2.0%	-3.6%	-3.4%
O=c1oc2ccc3ccccc3c2cc1-c1nnc(Nc2ccc(F)cc2)s1	?	?	.	.	-3.1%[12.3 µM]
O=C(Cn1cncn1)N/N=C/c1ccc(Cl)cc1	4.8%	-4.3%	-6.2%	-25.1%	-5.3%
COc1cccc(CC(NC(C)=O)C(=O)NC2CCN(C(=O)c3ccc(Cl)cc3)CC2)c1 (stereo not drawn)	-21.9%	5.8µM*	-6.0%	-14.0%	1.4%
CCOc1ccc(NC(=O)c2ccccc2NS(=O)(=O)c2ccc(F)cc2)c([N+](=O)[O-])c1	23.1µM*	?	?	?	5.8%
CCC(C)(C)C1CCC2(CC1)NC(=O)N(CC(=O)N1CCN(c3ccccc3OC)CC1)C2=O (stereo not drawn)	20.6µM*	20.6µM*	.	.	.
CCOc1ccc(CNS(=O)(=O)c2ccc3c(c2)CC(C)N3C(C)=O)cc1OC (stereo not drawn)	13µM*	11.6µM*	.	.	1.2%
CCCCn1c(N)c(N(CC(C)C)C(=O)c2ccc(OC)c(S(=O)(=O)N3CCOCC3)c2)c(=O)[nH]c1=O	1.7%	2.5%	.	.	.
Cc1ccc(NC(=O)NC2CCCCCCC2)cc1	-5.8%	-4.7%	?	26.8%	-5.9%
CCCCCCCCOc1ccc(C2OC34CCCCC3C(C#N)(C#N)C2(C#N)C(=N)O4)cc1 (stereo not drawn)	?	?	-8.9%	-6.1%	-2.8%
Cc1cn2c(=O)cc(COc3cccc(NC(=O)c4ccc(C(C)(C)C)cc4)c3)nc2s1	16.4µM*	16.4µM*	.	.	3.8%
Cc1noc(C)c1S(=O)(=O)N(CC(=O)Nc1ccc(F)cc1F)c1ccc(C(C)C)cc1	?	20.6µM*	.	.	2.3%
COc1cc2c(cc1OC)CN(C(=O)Cc1ccccc1)CC2	12.9%	-20.4%	-4.6%	20.6%	.
Cc1cc(C)n(-c2ccc([N+](=O)[O-])cc2-c2nn[nH]n2)n1	-8.2%	8.3%	1.6%	0.3%	3.4%
Cc1cccc(C)c1NC(=O)C(c1ccccc1)N1CCN(c2ccc(C(F)(F)F)cn2)CC1 (stereo not drawn)	23.1µM*	?	.	.	.
CCCS(=O)(=O)N1CCC(C(=O)N2CCC(Cc3ccccc3)CC2)CC1	18.4µM*	20.6µM*	-4.5%	12.5%	3.1%
Cc1cccc(N(C(=O)c2ccc(Cl)cc2)C2CS(=O)(=O)CC2OC(=O)c2ccc(Cl)cc2)c1 (stereo not drawn)	-8.5%	?	-8.6%	7.9%	1.0%
